Bioassay records from PubChem BioAssay.
Compounds with a hit are over-represented: about 4% of the library has one in this group of screens.
Mtb betalactam: beta-lactam sensitization of Mtb H37Rv. M. tuberculosis H37Rv growth with meropenem, percent inhibition. inhibition, % at 25 µM. 330,000 compounds, 0.27% hits. AID 434955; call rule not given here;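 also: growth measured after seven days incubation then overnight dye step; 0% = bacteria only wells and 100% = bacteria with antibiotic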
UGM FP inh: blocks M. tuberculosis UGM enzyme; 320,000 compounds, 0.06% hits; purified UGM, fluorescence polarization probe displacement; P9WIQ1; inhibition, % at 10 µM; AID 504406; in the data active = inhibition above about 10%, passing the limit was not always enough; inconclusive = no clear call, values can overlap the other calls
Target sequence (P9WIQ1 whole entry, looked up): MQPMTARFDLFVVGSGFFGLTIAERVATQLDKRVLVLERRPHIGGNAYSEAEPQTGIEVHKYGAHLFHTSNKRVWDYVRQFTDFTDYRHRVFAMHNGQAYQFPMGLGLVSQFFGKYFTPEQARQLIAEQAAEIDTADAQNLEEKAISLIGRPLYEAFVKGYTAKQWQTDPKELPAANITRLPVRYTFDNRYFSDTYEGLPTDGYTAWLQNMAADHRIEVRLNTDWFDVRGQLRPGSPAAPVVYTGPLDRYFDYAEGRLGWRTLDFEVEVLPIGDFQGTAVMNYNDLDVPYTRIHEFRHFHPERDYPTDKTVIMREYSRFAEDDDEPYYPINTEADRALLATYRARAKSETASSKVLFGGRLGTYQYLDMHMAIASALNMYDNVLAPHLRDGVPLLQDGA
Rv3671c protease: Rv3671c (M. tuberculosis) protease inhibition; P9WHR9; inhibition, % at 5.96 µM; 320,000 compounds, 0.048% hits; AID 2606; in the data active = inhibition above about 38%;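 also: extracellular domain of Rv3671c used as enzyme; 0% = enzyme with DMSO and 100% = no enzyme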
RecA splice inh: inhibitors of M. tuberculosis RecA intein splicing; 290,000 compounds, 0.75% hits; inhibition, % (test concentration not listed); cell-free RecA intein splicing, fluorescence; AID 2221; in the data active = inhibition above about 30%; inconclusive = no clear call, values can overlap the other calls;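 also: 0% = vehicle wells and 100% = reference inhibitor control wells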
FBA Mtb inh: inhibits M. tuberculosis FBA enzyme; inhibition, % at 1 µM; purified M. tuberculosis FBA, fluorescence read-out; P9WQA3; 360,000 compounds, 2.3% hits; in the data active = inhibition above about 27%;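 also: 0% = vehicle and 100% = reference inhibitor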
GDH-TPI counter: inhibits GDH-TPI coupling enzymes, artifact for Mtb FBA screen; GDH-TPI coupled enzyme counterscreen, NADH absorbance; inhibition, % at 4.8 µM; 360,000 compounds, 1.2% hits; in the data active = inhibition above about 30%;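 also: 0% = DMSO wells and 100% = wells lacking the enzyme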
* = called active by the depositor; i = inactive; ? = inconclusive; . = no result given; + = active, no number.

SMILES	Mtb betalactam	UGM FP inh	Rv3671c protease	RecA splice inh	FBA Mtb inh	GDH-TPI counter
C/C(=N\NC(=O)c1ccc2c(c1)OCO2)c1ccc(NS(C)(=O)=O)cc1	-4	2	-1	0	-4	36*
CC1(C)Cc2c(C#N)c(SCCO)nc(N3CCOCC3)c2CO1	-5	-3	-1	0	1	5
CSc1nc(N)c(C#N)c(-c2ccc(Cl)cc2)c1C#N	2	0	-55	1	4	33*
C/C(Cl)=C\COc1cc(C)nc2c(Br)cccc12	86	-3	6	3	-1	-2
CCOCCCn1c(=NC(C)=O)c(C#N)cc2c(=O)n3cccc(C)c3nc21	-9	1	3	i	+	2
COc1cc(NC(=O)c2cccc3c2C(=O)N(C2CCCCC2)C3)cc(OC)c1OC	80	2	15	13	0	8
Cc1ccc(-c2nnnn2-c2ccccc2C(=O)O)cc1	-11	4	-6	1	0	9
NCCSC1CC(=O)N(c2ccc(Cl)c(Cl)c2)C1=O (stereo not drawn)	0	-2	5	0	47*	11
O=C(NCCCN1CCCC1=O)c1cc(-c2ccc3c(c2)OCO3)nc2ccccc12	0	-2	-9	1	6	34*
Cn1ncc(Cl)c1C(=O)NCc1ccc(Cl)cc1	1	-2	8	0	2	4
Cc1ccc(/C=N/Nc2nc(Cl)c(Cl)cc2Cl)s1	-12	0	4	0	1	31*
Cc1cc(C)n2ncc(C(=O)NCc3ccccc3)c2n1	-8	4	-3	1	24	13
COc1ccc(-n2nc(N)c(C(N)=O)n2)cc1	-5	2	-1	-8	+	13
CCCC(=O)Nc1nc2nc(-c3ccccc3)cc(-c3ccccc3)n2n1	-7	1	-11	-2	7	18
O=C(COC(=O)C1CC(=O)N(Cc2ccco2)C1)Nc1ccc(F)cc1F (stereo not drawn)	-1	2	-3	.	2	8
Clc1ccc(-c2nc3cnccn3c2NC2CCCC2)cc1	4	-2	-5	-98	17	15
Cc1c(CC(=O)NCCCC(=O)O)c(=O)oc2cc3c(cc12)CCC(C)(C)O3	-4	-3	-7	0	+	26
Nc1ccc(-c2ccc(N)cc2)cc1	.	.	.	.	5	-3
C(=C\c1ccccc1)/C=N/Nc1nc2ccccc2[nH]1	87	-1	16	1	0	39*
CCN(C[C@H]1N[C@@](Cc2ccccc2)(C(=O)OC)[C@H]2C(=O)N(Cc3ccccc3)C(=O)[C@@H]12)S(=O)(=O)c1ccc(-c2ccccc2)cc1	-10	-1	-8	.	5	32*
O=C1NCC2=C1C(c1ccccc1)Nc1ccccc1N2 (stereo not drawn)	-2	1	-3	?	6	32*
Cc1sc(N)nc1C12CC3CC(CC(C3)C1)C2	-5	1	5	.	-2	13
Cc1csc(CNc2ncnc3ccc(-c4ccccc4Cl)cc23)c1	10	-2	-28	.	0	11
Cc1c(CC(=O)NCCCCCC(=O)O)c(=O)oc2cc3c(cc12)CCC(C)(C)O3	2	-1	.	-2	187*	11
CC(C)NC(=O)CSc1ccccc1C(=O)N1CCN(S(=O)(=O)/C=C/c2ccccc2)CC1	3	2	-6	.	1	5
SMILES	Mtb betalactam	UGM FP inh	Rv3671c protease	RecA splice inh	FBA Mtb inh	GDH-TPI counter
CC(C)Cc1nnc(NC(=O)C2CC(=O)N(Cc3ccccc3)C2)s1 (stereo not drawn)	-10	0	3	1	5	7
CCNC(=O)c1cc2c(=O)n3cccc(C)c3nc2n(Cc2ccc(C)cc2)c1=N	100	3	4	i	112*	4
COc1ccccc1C=NNC(=O)NN=Cc1ccccc1OC	.	.	.	.	-2	31*
CS(=O)(=O)Nc1ccc(C2=NN(C(=O)CCCC(=O)O)C(c3cccs3)C2)cc1 (stereo not drawn)	6	2	0	-2	+	11
C(=Cc1cnc2ccccc2n1)c1ccc2c(c1)OCO2	.	.	.	.	6	19
COCc1[nH]nc2c1C(c1cccc(OC)c1)C(C#N)=C(N)O2 (stereo not drawn)	-12	6	-8	57*	4	13
O=C(O)CCC(=O)N1CCc2cc(S(=O)(=O)N3CC=C(c4ccccc4)CC3)ccc21	4	2	1	1	0	4
C/C(=N\NC(=O)c1ccc(C(=O)N/N=C(\C)c2ccco2)o1)c1ccco1	-4	0	-15	-2	0	31*
Cc1c(/C=N/NC(=O)c2ccc(O)cc2)c2ccccn2c1C(=O)c1ccc(F)cc1	8	0	-4	-8	-3	32*
O=C(NN=Cc1ccc(O)cc1)c1ccccc1NS(=O)(=O)c1cccs1	0	2	3	.	4	37*
Cc1cc(C(=O)Nc2ccccc2C(=O)O)ccc1NC(=O)COc1cccc([N+](=O)[O-])c1	-1	2	1	11	-1	0
N#CC1=C(N)OC2=C(C(=O)CCC2)C1c1ccc(OC(=O)N2CCOCC2)cc1 (stereo not drawn)	-5	-5	9	0	1	-7
COc1ccc(-c2csc(NC(=O)c3cc(C)on3)c2C#N)cc1OC	15	-3	-6	-3	6	38*
O=C(CSc1cccc(C(F)(F)F)c1)Nc1nnc(C2CC2)s1	5	1	-8	.	-1	0
O=C(CCNc1n[nH]c(=O)[nH]c1=O)N/N=C/c1ccc(C(F)(F)F)cc1	-3	0	12	0	-1	1
CCn1c2ccccc2c2cc(C#N)c(N)nc21	7	3	2	0	106*	18
COc1nc(-c2ccccc2)cc(-c2ccc(OC)c(OC)c2)n1	98	-6	-8	9	21	36*
O=C(O)c1cccc(Cn2c(Cl)c(/C=N/NC(=O)c3cccc(O)c3)sc2=O)c1	-4	2	0	4	4	50*
CCCCn1c(N)c(N(CC(C)C)C(=O)COC(=O)c2ccccc2NCCO)c(=O)[nH]c1=O	-2	0	4	-6	125*	3
Cc1ccc(NC(=O)CN2C(=O)N/C(=C/c3ccc(C)o3)C2=O)cc1	-2	1	-4	-1	4	27
Nc1nc2c(s1)CCc1c-2cnn1-c1ccccc1	98	3	-61	98*	11	10
Nn1cnc2c(c1=O)C1(CCCCC1)Cc1ccccc1-2	8	-2	2	2	2	9
O=C(N/N=C/c1cccc(Oc2ccccc2)c1)c1ccc(O)cc1O	10	2	.	1	1	34*
